Sm TGR inh: qHTS Assay for the Inhibitors of Schistosoma Mansoni Peroxiredoxins; Schistosoma mansoni thioredoxin glutathione reductase (TGR), Q962Y6; purified TGR, DTNB reduction, TNB absorbance 405 nm; Potency, µM (series often up to 114 µM), for inactives: top-dose activity change, negative = inhibition, hits mostly inhibitors; hit rate 3% among 360,000; active = well fitted inhibition curve with a large enough effect; inconclusive = small, poorly fitted or top-dose-only effect; inactive = no such curve, though single readings can be large or run the other way; also: % is scaled to controls: 0 for no effect and ±100 for the full control effect; nearly all actives have a fitted effect of over 60% in size
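First, TGR (20 nM dispensed) and NADPH were mixed with compound. Second, a 15 min room-temperature incubation followed. Third, further NADPH and then DTNB were added to start the reaction. Finally, TNB absorbance was monitored kinetically.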
SARS PLpro yeast: qHTS of Yeast-based Assay for SARS-CoV PLP; S. cerevisiae expressing SARS-CoV PLpro, growth rescue; Potency, µM (doses to about 32.9 µM), for inactives: top-dose activity, positive = growth rescue, actives largely listed as activators; hit rate 0.19% among 330,000; calls by dose curve; also: 0% is about no effect; nearly all actives have a fitted effect of over 55% in size
Numbers without * were called inactive; ? = inconclusive; . = no result given; [ ] = another dose, or the depositor's remark. Shown are actives, neighbours in structure and some others; about 3% of the full set was active somewhere. Potency is read from the fitted curve at half-maximal effect.

SMILES	Sm TGR inh	SARS PLpro yeast
COc1ccc(N(C(C)C(=O)NCc2ccco2)S(C)(=O)=O)cc1 (centres undefined)	25.1µM*	-2.1%
O=C(O)Cn1c(C(F)(F)F)nc2ccccc21	7.9%	.
O=C(NCc1cccs1)c1ccccc1F	-22.5%	10.6%
CCOC(=O)CSc1nnc(N)s1	5.1%	-0.1%
Cc1ccc(-c2onc(C)c2C)cc1S(=O)(=O)NCc1ccc(N(C)C)cc1	2.3%	.
CNC(=O)C(=O)NCC(c1cccs1)S(=O)(=O)c1ccc(F)cc1 (centres undefined)	3.0%	-1.4%
CN(C)S(=O)(=O)c1cccc(NC(=S)N/N=C/c2ccc(O)c(O)c2O)c1	10µM*	11.3%
COc1ccc2ccccc2c1C(=O)/C=C\c1ccoc1	22.4µM*	.
COc1ccccc1N1CCN(C(=O)c2ccc3nc(-c4ccco4)c(-c4ccco4)nc3c2)CC1	14.1µM*	15.4%
Cc1ccccc1N/N=C/c1sc(=O)n(Cc2cccc(C(=O)O)c2)c1Cl	10µM*	-2.6%
O=C(c1cc(-c2ccccc2O)on1)N1CCCCC1	-0.7%	.
CC(C)c1ccc(S(=O)(=O)N2CCN(CC(=O)Nc3ccccc3C(F)(F)F)CC2)cc1	10.5%	.
O=S(=O)(CCc1ccncc1)Cc1ccc2c3c(cccc13)CC2	39.8µM*	-1.5%
CCCN1CCc2nc(N3CCN(c4ncccn4)CC3)ncc2C1	3.6%	.
CCOc1cccc(/C(O)=C2/C(=O)C(=O)N(Cc3ccco3)C2c2ccncc2)c1 (centres undefined)	?	-14.8%
O=C(CSc1ccc(-c2ccncc2)nn1)c1ccccc1	-2.3%	-4.4%
CC(=O)O[C@H]1C(=O)[C@@]2(C)[C@H]([C@H](OC(=O)c3ccccc3)[C@]3(O)C[C@H](OC(=O)[C@H](O)C(NC(=O)c4ccccc4)c4ccccc4)C(C)=C1C3(C)C)[C@]1(OC(C)=O)CO[C@@H]1C[C@@H]2O (some centres undefined)	0.0%	0.3%
CCCN1CCN(CCCNC(=O)c2cnn(-c3ccc(F)cc3)c2-n2cccc2)CC1	0.5%	.
O=C(NCc1ccco1)c1cccc(Nc2nc3ccc(Br)cc3[nH]2)c1	1.2%	-2.7%
CN(C)S(=O)(=O)c1ccc(C(=O)OCC(=O)NCc2ccco2)cc1	35.5µM*	-8.3%
Cn1cnnc1SCc1ccccc1	-3.1%	-2.3%
CCOc1ccc(N2C(=O)/C(=C/c3ccco3)C(=O)NC2=S)cc1	22.4µM*	-2.8%
CCCC1OC2CC3C4CCC5=CC(=O)C=CC5(C)C4C(O)CC3(C)C2(C(=O)O)O1 (centres undefined)	89.1µM*	-3.1%
Cc1c(Cl)cccc1N1C(=O)CC(N(O)c2ccccc2)C1=O (centres undefined)	12.6µM*	-0.5%
COc1ccc(C(=O)OCCc2cc3ccccc3c(=O)o2)cc1	?	-3.0%
SMILES	Sm TGR inh	SARS PLpro yeast
O=C(c1ccc(Cl)cc1)N(Cc1ccco1)Cc1ccco1	-2.4%	.
O=C(c1ccc(Br)cc1)N(Cc1ccco1)c1ccccn1	-4.7%	.
Cc1occc1C(=O)NCc1ccco1	-2.9%	-8.4%
CCCc1nc(SC2CCCC2)c2c(=O)n(C)c(=O)n(C)c2n1	3.8%	1.5%
Cc1c(Cl)ccc2c1NC(=O)C21NC(CCC(N)=O)[C@H]2C(=O)N(c3ccc(Cl)cc3)C(=O)[C@H]21 (some centres undefined)	35.5µM*	-3.4%
O=C(NCc1ccccc1Cl)c1ccc(Nc2nc3ccccc3n3nnnc23)cc1	2.8%	.
O=S(=O)(Nc1cccc(-c2ccc(N3CCCC3)nn2)c1)c1ccccc1C(F)(F)F	1.3%	.
CCCCC(=O)Nc1c(C(=O)N2CCN(c3ccccc3)CC2)oc2ccccc12	-2.8%	.
COc1ccccc1NC(=O)CCCCCN1C(=O)c2cccc([N+](=O)[O-])c2C1=O	-7.3%	1.5%
Cc1ccc(-c2nc(CSc3nnc(C)n4c3cc3occc34)c(C)o2)cc1	1.0%	.
COC(=O)C1=C(C)N(CC2CCCO2)C(=O)/C1=C\c1ccc(O)cc1 (centres undefined)	50.1µM*	-3.0%
CN(C)S(=O)(=O)c1cccc(NC(=S)N/N=C/c2ccco2)c1	39.8µM*	0.2%
O=C1/C(=C/c2cccnc2)CCC/C1=C\c1cccnc1	39.8µM*	-126.3%
CC(C)CC1(C(=O)NCCc2c[nH]c3ccccc23)C=CCN1C(=O)c1ccccc1 (centres undefined)	39.8µM*	-2.6%
COc1ccc(Cl)cc1NC(=S)NCCN1CCOCC1	.	1.0%
Cc1ccccc1-c1noc(-c2ccccc2C(=O)NCc2ccco2)n1	12.6µM*	-0.7%
O=C(O)c1ccc(C(=O)C(=O)c2ccccc2)cc1	-14.1%	3.6%
CSCCC1NC2(C(=O)Nc3c2ccc(Cl)c3C)[C@@H]2C(=O)N(C3CCCC3)C(=O)[C@H]12 (some centres undefined)	-5.5%	2.2%
O=C1/C(=C\c2ccco2)NC(=S)N1c1ccccc1	-12.7%	-0.7%
CC(=O)OCC1=C(C(=O)O)N2C(=O)C(NC(=O)CC(C)c3ccccc3)C2SC1 (centres undefined)	28.2µM*	-7.0%
COc1ccc(N(CC(=O)NCc2ccco2)S(=O)(=O)c2ccc(OC)c(OC)c2)cc1	-3.5%[11.4 µM]	10.2%
COc1cccc(CN(C(=O)c2oc3ccc(Br)cc3c2C)C2CCS(=O)(=O)C2)c1 (centres undefined)	1.7%	.
COc1ccc2[nH]c3c(c2c1)CCNC3C1CC=C(C)CC1 (centres undefined)	-12.6%	1.8%
COc1cc(OC)c(N(C)C(=O)c2sc3nc4n(c(=O)c3c2C)CCCCC4)cc1Cl	-18.8%	.
CCc1ccc(NC(=O)CC2C(=O)N(c3cccc(C)c3)C(=O)N2Cc2ccco2)cc1 (centres undefined)	44.7µM*	.
SMILES	Sm TGR inh	SARS PLpro yeast
Cc1cc(=O)n2c(C(=O)Nc3ccc(Br)cc3)c(C(=O)Nc3ccccc3)sc2n1	-8.5%	.
COc1ccccc1-c1nc(C#N)c(N2CC(C)CC(C)C2)o1 (centres undefined)	1.12µM*	0.9%
Nc1cccc2nc3ccccc3cc12	-1.9%	-6.1%
c1nc(NCCN2CCOCC2)c2sc3nc(N4CCOCC4)c4c(c3c2n1)CCC4	44.7µM*	3.7%
CCN(CC)c1ccc(N)cc1	-19.9%	3.0%
O=C(Nc1ccccc1)N(Cc1cccs1)c1ccc(Cl)cc1	-1.0%	.
O=C(NCCc1ccc(Cl)cc1)c1ccc(CS(=O)Cc2ccc(Cl)cc2)o1 (centres undefined)	-21.1%	-0.1%
S=c1[nH]nc(-c2cc(-c3ccco3)[nH]n2)n1-c1cccc2ccccc12	11.2µM*	5.6%
COc1ccc(C(=O)n2nnc3ccccc32)cc1Br	?	-1.4%
CN1C(=O)C(CC(=O)Nc2ccc(Cl)cc2)N(Cc2ccco2)C1=S (centres undefined)	10µM*	0.5%
Cc1cc2oc(C(=O)N(Cc3ccc(N(C)C)cc3)Cc3ccco3)c(C)c2cc1Cl	5.9%	.
COc1cccc(CCc2nnc(CCC(=O)N3CCN(Cc4ccccn4)CC3)o2)c1	11.2µM*	-1.7%
O=S(=O)(c1ccc(Cl)cc1)c1cc(O)ccc1O	11.2µM*	-2.1%
COc1ccccc1N1CCN(C(=O)c2ccc3nc[nH]c3c2)CC1	-1.3%	10.0%
O=C(O)C1Nc2c(C(F)(F)F)ccc(Cl)c2C2C=CCC12 (centres undefined)	?	-1.0%
COC(=O)C1=C(C)N(Cc2ccccc2)C(=S)N[C@H]1c1ccc(Br)cc1	12.7%	-1.0%
CCCCCn1c(=N)c(S(=O)(=O)c2ccc(C)cc2)cc2c(=O)n3cc(C)ccc3nc21	6.7%	.
CN1C(=O)NC(c2cccc(O)c2)C(C(=O)c2cccs2)C1(O)C(F)(F)F (centres undefined)	3.55µM*	-3.1%
CC(C)(C)CN1CCNC(=O)C1CC(=O)NCCc1cnn(-c2ccccc2)c1 (centres undefined)	?	-1.7%
CCOc1ccc(OCC)c(NC(=O)c2ccc(-c3ccccc3)s2)c1	3.9%	.
CCc1ccc2c(c1)NC(c1cccnc1)=NC(c1ccc(C(C)(C)C)cc1)=N2	-9.0%	.
CCOc1ccc(C(=O)NC2C(=O)N3C(C(=O)O)=C(COC(C)=O)CSC23)cc1OCC (centres undefined)	22.4µM*	-2.4%
COc1ccc(N/C(=C(/C(Cl)=C(Cl)Cl)[N+](=O)[O-])n2nnc3ccccc32)cc1OC	22.4µM*	15.4%
O=C(NCc1ccco1)/C(=C\C=C\c1ccccc1)NC(=O)c1ccco1	0.0%	-0.4%
